Laboratory results: the supplement of paper PMC6518042

system: Pectobacterium parmentieri SCC3193; experiment: DuctApe activity index (growth/respiration on compound as sole nutrient source, blank-subtracted) (activity index (0-3)); higher = stronger utilization of the compound, active = 3 or more; conditions: nutrient role (plate category): carbon
Method: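 Biolog Phenotype Microarray plates PM1, PM2A (carbon), PM3 (nitrogen) and PM4 (phosphorus/sulfur) inoculated with P. parmentieri SCC3193 in M9-C minimal salts medium with Biolog dye A, and read in the OmniLog for 46 h. Each well was tested in triplicate and the experiment was run twice. DuctApe computed a blank-subtracted activity index (AV, 0-3) from the mean curves; growth is positive at AV >= 3 and negative at AV <= 2.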

Compound | DuctApe activity index
OC[C@@H](O)[C@H](O)[C@@H](O)CO [Xylitol] | 0 (inactive)
CCC(C)N (stereo not given) [sec-Butylamine] | 0 (inactive)
OC[C@H]1O[C@@H](O[C@@H]2[C@@H](CO)OC(O)(CO)[C@H]2O)[C@H](O)[C@@H](O)[C@H]1O (mixture of isomers) [Lactulose] | 3 (active)
CO[C@@H]1O[C@H](CO)[C@@H](O)[C@H](O)[C@H]1O [b-Methyl-D-Glucoside] | 3 (active)
OC[C@@H](O)[C@@H](O)[C@H](O)[C@@H](O)CO [D-Sorbitol] | 0 (inactive)
N[C@H](CO)C(=O)O [D-Serine] | 0 (inactive)
OC[C@H]1O[C@@](CO)(O[C@H]2O[C@H](CO)[C@@H](O)[C@H](O)[C@H]2O)[C@@H](O[C@H]2O[C@H](CO)[C@@H](O)[C@H](O)[C@H]2O)[C@@H]1O [D-Melezitose] | 0 (inactive)
OCC1OC(OC2C(CO)OC(O)C(O)C2O)C(O)C(O)C1O [D-Cellobiose] | 3 (active)
O=CC(=O)O [Glyoxylic acid] | 0 (inactive)
NC(=O)CCC(=O)O [Succinamic acid] | 3 (active)
O=C1CC[C@@H](C(=O)O)O1 [a-Hydroxyglutaric acid-g-Lactone] | 1 (inactive)
OC[C@H]1O[C@H](O[C@H]2[C@H](O)[C@@H](O)[C@H](O)O[C@@H]2CO)[C@H](O)[C@@H](O)[C@@H]1O [Maltose] | 1 (inactive)
CC(=O)N[C@@H]1[C@@H](O)[C@H](O)[C@@H](CO)O[C@@H]1O [N-Acetyl-D-Glucosamine] | 3 (active)
O[C@@H]1[C@H](O)[C@H](O)CO[C@H]1O [D-Ribose] | 3 (active)
OC[C@@H]1OC(O)[C@@H](O)[C@H](O)[C@H]1O (stereo partly drawn) [L-Glucose] | 0 (inactive)
OC[C@H]1O[C@H](OC[C@H]2OC(O)[C@H](O)[C@@H](O)[C@@H]2O)[C@H](O)[C@@H](O)[C@H]1O (stereo partly drawn) [D-Melibiose] | 3 (active)
C[C@H](N)C(=O)O [L-Alanine] | 0 (inactive)
O=c1ccn([C@@H]2O[C@H](CO)[C@@H](O)[C@H]2O)c(=O)[nH]1 [Uridine] | 1 (inactive)
N[C@@H](Cc1ccccc1)C(=O)O [L-Phenylalanine] | 0 (inactive)
Nc1ncnc2c1ncn2[C@H]1C[C@H](O)[C@@H](CO)O1 [2`-Deoxyadenosine] | 1 (inactive)
N[C@@H](Cc1c[nH]cn1)C(=O)O [L-Histidine] | 0 (inactive)
O=C(O)[C@H]1OC(O)[C@H](O)[C@@H](O)[C@H]1O (stereo partly drawn) [D-Galacturonic acid] | 3 (active)
OC[C@H]1OC(O)[C@H](O)[C@@H](O)[C@@H]1O (stereo partly drawn) [a-D-Glucose] | 3 (active)

same assay, conditions: nutrient role (plate category): nitrogen

Compound | DuctApe activity index
C[C@H](N)C(=O)N[C@@H](CCC(N)=O)C(=O)O | 1 (inactive)
Nc1[nH]cnc2ncnc1-2 [Adenine] | 0 (inactive)
N[C@H](CO)C(=O)O [D-Serine] | 0 (inactive)
CC(=O)N[C@@H]1[C@@H](O)[C@H](O)[C@@H](CO)O[C@@H]1O [N-Acetyl-D-Glucosamine] | 3 (active)
CCCCN [N-Butylamine] | 0 (inactive)
C[C@H](N)C(=O)O [L-Alanine] | 0 (inactive)
O=c1ccn([C@@H]2O[C@H](CO)[C@@H](O)[C@H]2O)c(=O)[nH]1 [Uridine] | 0 (inactive)
N[C@@H](Cc1ccccc1)C(=O)O [L-Phenylalanine] | 0 (inactive)
N[C@@H](Cc1c[nH]cn1)C(=O)O [L-Histidine] | 0 (inactive)
NCCN [Ethylenediamine] | 0 (inactive)

same assay, conditions: nutrient role (plate category): phosphate & sulphur

Compound | DuctApe activity index
O=c1ccn(C2OC(COP(=O)(O)O)C(O)C2O)c(=O)[nH]1 (stereo not given) [Uridine 5`-Monophosphate] | 2 (inactive)
NC(=O)OP(=O)(O)O [Carbamyl Phosphate] | 1 (inactive)
OC[C@H]1O[C@@H](S)[C@H](O)[C@@H](O)[C@@H]1O [1-Thio-b-D-Glucose] | 0 (inactive)
NC(CCSCC(N)C(=O)O)C(=O)O (stereo not given) [Cystathionine] | 1 (inactive)
Nc1ccc(S(=O)(=O)O)cc1 [p-Aminobenzene Sulfonic acid] | 0 (inactive)
C=C(OP(=O)(O)O)C(=O)O [Phosphoenol Pyruvate] | 2 (inactive)
CCCCS(=O)(=O)O [Butane Sulfonic acid] | 1 (inactive)
